In PubChem BioAssay AID1159580 (chemical genetic matrix, 2015):
Several values for one entry are separate records, joined by “and”; a condition that tells them apart may be missing. Identical values can stand only once. In all, about 5,500 compounds went through this assay and about 2,000 (36%) were called active. Roughly 18% stayed inconclusive and do not appear here. Rule as the data show it: active = normalized growth mostly below about 0.91 (no sharp cut-off); inconclusive = no clear call, values can overlap the other calls; inactive = mostly above about 0.92. The list shows a part of the results.

Assay: chemical genetic growth profiling, strain panel (AID 1159580);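 also: tested at 20 µM; growth read once vehicle control cultures reached saturation at 30 °C; 1 = growth at the plate median or of vehicle wells; lower values mean less growth of the strain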
Settings: growth OD

Measured: normalized growth

O=C(CCc1ccc(O)cc1)c1c(O)cc(O)cc1O
inactive: S. cerevisiae deletion strains, locus YJR075W, strain HOC1, active compounds read low 1.01 | S. cerevisiae deletion strains, locus YKL009W, strain mrt4, active compounds read low 1.03 | S. cerevisiae deletion strains, locus YKL068W, active compounds read low 1 | S. cerevisiae deletion strains, locus YKL085W, strain MDH1 (second series), active compounds read low 1.02 | S. cerevisiae deletion strains, locus YKL085W, strain MDH1, active compounds read low 1.02 | S. cerevisiae deletion strains, locus YKL160W, strain elf1, active compounds read low 0.978 | S. cerevisiae deletion strains, locus YKL190W, strain CNB1, active compounds read low 1.01 | S. cerevisiae deletion strains, locus YKR001C, strain vps1, active compounds read low 1.02 | S. cerevisiae deletion strains, locus YKR026C, strain gcn3, active compounds read low 1.01 | S. cerevisiae deletion strains, locus YKR091W, strain srl3, active compounds read low 1.01 | S. cerevisiae deletion strains, locus YLL001W, strain dnm1, active compounds read low 0.985 | S. cerevisiae deletion strains, locus YLL026W, active compounds read low 1.01 | S. cerevisiae deletion strains, locus YLL041C, strain sdh2, active compounds read low 1.02 | S. cerevisiae deletion strains, locus YLR027C, strain aat2, active compounds read low 1.01 | S. cerevisiae deletion strains, locus YLR039C, strain RIC1, active compounds read low 1.04 | S. cerevisiae deletion strains, locus YLR058C, strain SHM2, active compounds read low 1.01 | S. cerevisiae deletion strains, locus YLR102C, strain apc9, active compounds read low 1 | S. cerevisiae deletion strains, locus YLR113W, strain HOG1, active compounds read low 0.966 | S. cerevisiae deletion strains, locus YLR221C, strain rsa3, active compounds read low 1 | S. cerevisiae deletion strains, locus YLR258W, strain gsy2, active compounds read low 1.03 | S. cerevisiae deletion strains, locus YLR262C, strain YPT6 (second series), active compounds read low 1.02 | S. cerevisiae deletion strains, locus YLR262C, strain YPT6, active compounds read low 1.02 | S. cerevisiae deletion strains, locus YLR268W, strain sec22, active compounds read low 0.997 | S. cerevisiae deletion strains, locus YLR320W, strain mms22, active compounds read low 1.02 | S. cerevisiae deletion strains, locus YLR330W, strain CHS5, active compounds read low 1.01 | S. cerevisiae deletion strains, locus YLR342W, strain FKS1 (second series), active compounds read low 1.02 | S. cerevisiae deletion strains, locus YLR342W, strain FKS1, active compounds read low 1.01 | S. cerevisiae deletion strains, locus YLR357W, strain rsc2, active compounds read low 0.955 | S. cerevisiae deletion strains, locus YLR370C, strain arc18, active compounds read low 1.01 | S. cerevisiae deletion strains, locus YLR371W, strain rom2, active compounds read low 1 | S. cerevisiae deletion strains, locus YLR384C, strain iki3, active compounds read low 1.02 | S. cerevisiae deletion strains, locus YLR418C, strain cdc73, active compounds read low 0.991 | S. cerevisiae deletion strains, locus YML016C, strain PPZ1, active compounds read low 1.01 | S. cerevisiae deletion strains, locus YML032C, strain rad52, active compounds read low 1.07 | S. cerevisiae deletion strains, locus YML120C, strain ndi1, active compounds read low 1.01 | S. cerevisiae deletion strains, locus YML124C, strain tub3, active compounds read low 1.01 | S. cerevisiae deletion strains, locus YMR058W, strain fet3, active compounds read low 0.968 | S. cerevisiae deletion strains, locus YMR078C, strain ctf18, active compounds read low 1.02 | S. cerevisiae deletion strains, locus YMR125W, strain sto1, active compounds read low 1 | S. cerevisiae deletion strains, locus YMR129W, active compounds read low 1.02 | S. cerevisiae deletion strains, locus YMR205C, strain PFK2, active compounds read low 1.01 | S. cerevisiae deletion strains, locus YMR223W, strain ubp8, active compounds read low 1.04 | S. cerevisiae deletion strains, locus YMR231W, strain pep5, active compounds read low 0.988 | S. cerevisiae deletion strains, locus YMR263W, strain SAP30, active compounds read low 0.991 | S. cerevisiae deletion strains, locus YMR307W, strain GAS1, active compounds read low 0.986 and 1.01 | S. cerevisiae deletion strains, locus YNL067W, strain RPL9B, active compounds read low 0.994 | S. cerevisiae deletion strains, locus YNL071W, strain lat1, active compounds read low 1.03 | S. cerevisiae deletion strains, locus YNL128W, strain TEP1, active compounds read low 0.995 | S. cerevisiae deletion strains, locus YNL153C, strain GIM3, active compounds read low 0.991 and 0.975 | S. cerevisiae deletion strains, locus YNL175C, strain NOP13, active compounds read low 1 | S. cerevisiae deletion strains, locus YNL183C, strain NPR1, active compounds read low 0.947 | S. cerevisiae deletion strains, locus YNL197C, strain WHI3, active compounds read low 1 | S. cerevisiae deletion strains, locus YNL209W, strain ssb2, active compounds read low 1 | S. cerevisiae deletion strains, locus YNL224C, strain SQS1, active compounds read low 0.997 | S. cerevisiae deletion strains, locus YNL233W, strain BNI4, active compounds read low 0.985 | S. cerevisiae deletion strains, locus YNL248C, strain rpa49, active compounds read low 1.03 | S. cerevisiae deletion strains, locus YNL250W, strain rad50, active compounds read low 1.03 | S. cerevisiae deletion strains, locus YNL271C, strain bni1, active compounds read low 1.01 | S. cerevisiae deletion strains, locus YNL298W, strain CLA4, active compounds read low 1.03 | S. cerevisiae deletion strains, locus YNL307C, strain MCK1, active compounds read low 1.03 | S. cerevisiae deletion strains, locus YNL322C, strain KRE1 (second series), active compounds read low 0.978 | S. cerevisiae deletion strains, locus YNL322C, strain KRE1, active compounds read low 1 and 0.999 | S. cerevisiae deletion strains, locus YNR049C, strain mso1, active compounds read low 1.01 | S. cerevisiae deletion strains, locus YNR052C, strain pop2, active compounds read low 1.02 | S. cerevisiae deletion strains, locus YOL006C, strain TOP1, active compounds read low 1.02 | S. cerevisiae deletion strains, locus YOL012C, strain htz1 0.845 | S. cerevisiae deletion strains, locus YOL147C, strain pex11, active compounds read low 1.01 | S. cerevisiae deletion strains, locus YOR001W, strain rrp6, active compounds read low 1.03 | S. cerevisiae deletion strains, locus YOR061W, strain CKA2, active compounds read low 0.998 | S. cerevisiae deletion strains, locus YOR069W, strain VPS5, active compounds read low 0.995 | S. cerevisiae deletion strains, locus YOR070C, strain gyp1, active compounds read low 1.02 | S. cerevisiae deletion strains, locus YOR080W, strain dia2, active compounds read low 1.01 | S. cerevisiae deletion strains, locus YOR083W, strain WHI5 (second series), active compounds read low 1.01 | S. cerevisiae deletion strains, locus YOR083W, strain WHI5, active compounds read low 0.982 | S. cerevisiae deletion strains, locus YOR106W, strain vam3, active compounds read low 1.02 | S. cerevisiae deletion strains, locus YOR136W, strain idh2, active compounds read low 1.02 | S. cerevisiae deletion strains, locus YOR144C, strain elg1, active compounds read low 1 | S. cerevisiae deletion strains, locus YOR184W, strain ser1, active compounds read low 1.07 | S. cerevisiae deletion strains, locus YOR231W, strain MKK1, active compounds read low 0.983 | S. cerevisiae deletion strains, locus YOR265W, strain rbl2, active compounds read low 1 | S. cerevisiae deletion strains, locus YOR270C, strain vph1, active compounds read low 1.06 | S. cerevisiae deletion strains, locus YOR290C, strain snf2, active compounds read low 0.982 | S. cerevisiae deletion strains, locus YOR316C, strain cot1, active compounds read low 0.996 | S. cerevisiae deletion strains, locus YPL051W, strain arl3, active compounds read low 0.983 | S. cerevisiae deletion strains, locus YPL055C, strain LGE1, active compounds read low 0.992 and 1.01 | S. cerevisiae deletion strains, locus YPL078C, strain atp4, active compounds read low 1 | S. cerevisiae deletion strains, locus YPL106C, strain sse1, active compounds read low 0.976 | S. cerevisiae deletion strains, locus YPL240C, strain hsp82, active compounds read low 1.01 | S. cerevisiae deletion strains, locus YPL241C, strain CIN2, active compounds read low 1 | S. cerevisiae deletion strains, locus YPL256C, strain CLN2, active compounds read low 0.961 | S. cerevisiae deletion strains, locus YPR119W, strain clb2, active compounds read low 1.01 | S. cerevisiae deletion strains, locus YPR141C, strain kar3, active compounds read low 1.02 | S. cerevisiae deletion strains, locus YPR163C, strain tif3, active compounds read low 1.02 | S. cerevisiae deletion strains, locus YPR167C, strain met16, active compounds read low 1.01 | S. cerevisiae deletion strains, strain wtn01, active compounds read low 0.978 | S. cerevisiae strains, strain wild type, active compounds read low 0.998
